Assay results from the supplement of paper PMC10849652.
About 8,800 targets were measured; listed, in parts, are those with a hit and a random draw of the rest. About 0.5% of all pairs of compound and target were hits. Values without a mark were called inactive.

What was measured:
Assay in all cases: log2 fold change, soluble protein after heating vs DMSO (PISA); higher = thermal stabilisation; K562 lysate, 10 uM; active = over 0.2 and 3.5 SD of the protein, either way, in both replicates (recomputed)
[1] = compound: NCC(=O)Nc1ccc(-n2nc(C(F)(F)F)cc2-c2ccc3c(ccc4ccccc43)c2)cc1
How it was run: (§1)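 To prepare the extract, K562 pellets were dounce-homogenised in PBS pH 7.4 with 1 mM MgCl2, giving crude material at 1 mg/mL protein. This was treated with 10 μM compound for 30 min, then heated in aliquots for 3 min over 48°C-58°C before pooling and addition of NP-40 to 0.5% at 4°C. Centrifugation at 21,000xg for 90 min left soluble protein in the supernatant, which TMTpro 16plex LC-MS/MS quantified with equalised channel sums. Results are log-two fold changes in thermal stability compared with solvent controls, from duplicates.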

entospletinib = compound: c1cn2cc(-c3ccc4cn[nH]c4c3)nc(Nc3ccc(N4CCOCC4)cc3)c2n1 [entospletinib]
How it was run: as §1

quisinostat = compound: Cn1cc(CNCC2CCN(c3ncc(C(=O)NO)cn3)CC2)c2ccccc21 [quisinostat]
How it was run: as §1

[2] = compound: NC(=O)Nc1cc(-c2cccc(F)c2)sc1C(=O)N[C@H]1CCCNC1
How it was run: as §1

[3] = compound: O=C1NC(=O)C(c2cnc3ccccn23)=C1c1cn2c3c(cc(F)cc13)CN(C(=O)N1CCCCC1)CC2
How it was run: as §1

nilotinib = compound: Cc1cn(-c2cc(NC(=O)c3ccc(C)c(Nc4nccc(-c5cccnc5)n4)c3)cc(C(F)(F)F)c2)cn1 [nilotinib]
How it was run: as §1

dasatinib = compound: Cc1nc(Nc2ncc(C(=O)Nc3c(C)cccc3Cl)s2)cc(N2CCN(CCO)CC2)n1 [dasatinib]
How it was run: as §1

[4] = compound: Cn1cc(-c2ccc3c(c2)CCN3C(=O)Cc2cccc(C(F)(F)F)c2)c2c(N)ncnc21
How it was run: as §1

tipifarnib = compound: Cn1cncc1[C@@](N)(c1ccc(Cl)cc1)c1ccc2c(c1)c(-c1cccc(Cl)c1)cc(=O)n2C [tipifarnib]
How it was run: as §1

[5] = compound: NC(=O)c1cnc(N[C@@H]2CCCC[C@@H]2N)nc1Nc1cccc(-n2nccn2)c1
How it was run: as §1

[6] = compound: NC1(c2ccc(-c3nc4ccn5c(=O)[nH]nc5c4cc3-c3ccccc3)cc2)CCC1
How it was run: as §1

vorinostat = compound: O=C(CCCCCCC(=O)Nc1ccccc1)NO [vorinostat]
How it was run: as §1

silmitasertib = compound: O=C(O)c1ccc2c(c1)nc(Nc1cccc(Cl)c1)c1ccncc12 [silmitasertib]
How it was run: as §1

[7] = compound: Cc1nc(Nc2n[nH]c3c2CN(C(=O)N[C@H](CN(C)C)c2ccccc2)C3(C)C)c2sccc2n1
How it was run: as §1

[8] = compound: Cc1ncc(-c2ccnc(Nc3ccc(S(C)(=O)=O)cc3)n2)n1C(C)C
How it was run: as §1

Chain of UniProt Q13825 (Q13825 whole entry, looked up): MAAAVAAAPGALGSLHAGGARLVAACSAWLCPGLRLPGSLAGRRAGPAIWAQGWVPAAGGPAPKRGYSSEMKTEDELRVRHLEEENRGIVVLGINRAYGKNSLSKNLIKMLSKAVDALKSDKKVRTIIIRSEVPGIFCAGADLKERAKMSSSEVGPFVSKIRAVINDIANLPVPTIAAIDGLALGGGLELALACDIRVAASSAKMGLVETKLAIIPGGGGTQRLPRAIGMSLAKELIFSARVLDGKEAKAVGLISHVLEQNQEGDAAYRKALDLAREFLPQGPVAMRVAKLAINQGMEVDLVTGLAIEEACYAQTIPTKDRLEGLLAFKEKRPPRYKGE
Chain of UniProt Q6ZU80 (Q6ZU80 whole entry, looked up): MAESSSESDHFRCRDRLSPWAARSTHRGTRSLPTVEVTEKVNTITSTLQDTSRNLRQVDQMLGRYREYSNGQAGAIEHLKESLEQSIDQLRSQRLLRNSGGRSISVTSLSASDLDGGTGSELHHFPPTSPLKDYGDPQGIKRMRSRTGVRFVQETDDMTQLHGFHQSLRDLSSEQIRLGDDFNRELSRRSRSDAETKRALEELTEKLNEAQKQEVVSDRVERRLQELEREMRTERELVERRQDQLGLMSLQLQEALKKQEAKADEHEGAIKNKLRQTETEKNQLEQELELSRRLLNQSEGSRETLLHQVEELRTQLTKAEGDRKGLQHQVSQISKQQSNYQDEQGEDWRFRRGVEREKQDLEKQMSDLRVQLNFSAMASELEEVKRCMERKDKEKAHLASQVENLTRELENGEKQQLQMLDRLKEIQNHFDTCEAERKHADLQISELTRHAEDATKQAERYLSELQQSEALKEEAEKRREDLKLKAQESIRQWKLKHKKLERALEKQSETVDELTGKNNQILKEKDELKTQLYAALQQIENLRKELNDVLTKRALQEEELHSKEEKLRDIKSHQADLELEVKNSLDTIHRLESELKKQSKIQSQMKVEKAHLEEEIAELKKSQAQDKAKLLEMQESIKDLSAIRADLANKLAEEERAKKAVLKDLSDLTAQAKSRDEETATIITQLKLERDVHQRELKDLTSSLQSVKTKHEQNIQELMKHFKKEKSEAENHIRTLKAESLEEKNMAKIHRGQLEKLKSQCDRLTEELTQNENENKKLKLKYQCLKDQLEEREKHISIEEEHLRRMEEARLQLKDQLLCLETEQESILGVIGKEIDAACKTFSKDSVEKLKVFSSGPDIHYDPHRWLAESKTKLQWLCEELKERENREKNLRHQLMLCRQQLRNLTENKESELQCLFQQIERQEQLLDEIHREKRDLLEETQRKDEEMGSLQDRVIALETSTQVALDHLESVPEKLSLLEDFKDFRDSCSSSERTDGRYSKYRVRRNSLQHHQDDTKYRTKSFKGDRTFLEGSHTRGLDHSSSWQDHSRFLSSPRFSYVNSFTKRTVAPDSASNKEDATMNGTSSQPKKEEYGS
Chain of UniProt Q9Y297 (Q9Y297 whole entry, looked up): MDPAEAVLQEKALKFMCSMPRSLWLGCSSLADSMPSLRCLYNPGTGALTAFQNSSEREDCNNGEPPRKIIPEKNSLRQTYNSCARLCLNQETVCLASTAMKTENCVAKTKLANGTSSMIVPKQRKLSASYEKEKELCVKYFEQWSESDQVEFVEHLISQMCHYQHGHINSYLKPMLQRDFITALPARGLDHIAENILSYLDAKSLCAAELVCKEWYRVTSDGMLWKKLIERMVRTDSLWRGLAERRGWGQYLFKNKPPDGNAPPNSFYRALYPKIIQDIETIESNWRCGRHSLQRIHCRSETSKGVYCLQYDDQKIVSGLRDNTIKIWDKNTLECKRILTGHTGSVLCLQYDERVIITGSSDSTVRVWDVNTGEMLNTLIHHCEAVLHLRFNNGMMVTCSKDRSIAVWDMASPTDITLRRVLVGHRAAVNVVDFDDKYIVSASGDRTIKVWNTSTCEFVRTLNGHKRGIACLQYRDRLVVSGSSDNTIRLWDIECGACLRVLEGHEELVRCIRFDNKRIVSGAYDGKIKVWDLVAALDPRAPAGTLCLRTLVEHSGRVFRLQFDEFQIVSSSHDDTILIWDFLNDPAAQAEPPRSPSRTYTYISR
Chain of UniProt Q7Z7K6 (Q7Z7K6 whole entry, looked up): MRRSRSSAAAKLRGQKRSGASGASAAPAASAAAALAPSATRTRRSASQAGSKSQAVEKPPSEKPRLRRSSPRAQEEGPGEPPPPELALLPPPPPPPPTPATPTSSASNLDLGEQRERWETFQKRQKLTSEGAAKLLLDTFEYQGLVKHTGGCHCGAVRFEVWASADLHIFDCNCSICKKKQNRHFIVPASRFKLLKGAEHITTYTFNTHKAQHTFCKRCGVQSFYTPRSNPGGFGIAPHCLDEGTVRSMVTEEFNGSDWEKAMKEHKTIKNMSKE
Chain of UniProt Q6P4H8 (Q6P4H8 whole entry, looked up): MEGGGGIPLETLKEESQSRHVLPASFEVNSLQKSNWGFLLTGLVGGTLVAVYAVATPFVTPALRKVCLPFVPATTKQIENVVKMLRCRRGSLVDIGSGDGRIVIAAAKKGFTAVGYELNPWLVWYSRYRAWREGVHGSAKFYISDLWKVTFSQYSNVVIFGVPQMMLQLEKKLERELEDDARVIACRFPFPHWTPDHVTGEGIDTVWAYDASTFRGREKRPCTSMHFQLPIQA
Chain of UniProt Q15834 (Q15834 whole entry, looked up): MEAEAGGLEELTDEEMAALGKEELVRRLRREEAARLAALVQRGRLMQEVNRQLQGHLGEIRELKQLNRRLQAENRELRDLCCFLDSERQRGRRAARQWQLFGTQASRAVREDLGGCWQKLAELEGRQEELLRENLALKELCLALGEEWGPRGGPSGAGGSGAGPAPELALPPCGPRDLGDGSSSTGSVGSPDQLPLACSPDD
Chain of UniProt O95260 (O95260 whole entry, looked up): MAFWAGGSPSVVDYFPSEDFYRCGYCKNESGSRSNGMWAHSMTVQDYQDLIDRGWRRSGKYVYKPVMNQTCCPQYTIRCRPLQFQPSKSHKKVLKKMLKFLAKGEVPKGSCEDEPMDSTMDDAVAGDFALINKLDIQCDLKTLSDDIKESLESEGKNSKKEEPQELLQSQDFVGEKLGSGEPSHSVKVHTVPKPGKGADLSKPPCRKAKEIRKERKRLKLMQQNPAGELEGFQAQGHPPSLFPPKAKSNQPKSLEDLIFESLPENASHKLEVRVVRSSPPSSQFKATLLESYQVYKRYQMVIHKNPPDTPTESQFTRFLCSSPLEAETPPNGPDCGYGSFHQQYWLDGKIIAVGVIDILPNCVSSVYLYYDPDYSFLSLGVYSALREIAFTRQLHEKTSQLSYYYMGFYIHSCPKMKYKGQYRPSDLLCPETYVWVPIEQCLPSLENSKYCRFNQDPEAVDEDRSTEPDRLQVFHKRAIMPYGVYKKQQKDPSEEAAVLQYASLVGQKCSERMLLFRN
Chain of UniProt Q86Y37 (Q86Y37 whole entry, looked up): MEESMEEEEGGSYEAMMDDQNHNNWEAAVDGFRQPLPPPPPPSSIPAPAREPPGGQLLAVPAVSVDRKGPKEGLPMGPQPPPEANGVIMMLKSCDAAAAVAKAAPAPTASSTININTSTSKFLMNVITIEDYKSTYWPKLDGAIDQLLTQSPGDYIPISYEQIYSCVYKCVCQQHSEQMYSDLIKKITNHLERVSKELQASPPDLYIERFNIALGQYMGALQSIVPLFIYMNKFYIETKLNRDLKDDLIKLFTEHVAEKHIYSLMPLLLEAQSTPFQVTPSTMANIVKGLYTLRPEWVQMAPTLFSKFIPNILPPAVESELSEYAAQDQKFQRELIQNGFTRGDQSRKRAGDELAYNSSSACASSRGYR
Chain of UniProt Q96L58 (Q96L58 whole entry, looked up): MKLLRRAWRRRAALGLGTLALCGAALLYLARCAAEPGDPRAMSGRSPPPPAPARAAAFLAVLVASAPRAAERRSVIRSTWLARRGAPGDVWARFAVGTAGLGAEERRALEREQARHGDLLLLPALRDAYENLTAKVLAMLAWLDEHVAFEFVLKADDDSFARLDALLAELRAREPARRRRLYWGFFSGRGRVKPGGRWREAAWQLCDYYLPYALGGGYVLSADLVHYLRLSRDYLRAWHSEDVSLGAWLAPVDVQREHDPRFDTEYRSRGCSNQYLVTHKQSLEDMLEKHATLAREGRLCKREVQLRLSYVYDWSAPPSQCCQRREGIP
Chain of UniProt Q53HL2 (Q53HL2 whole entry, looked up): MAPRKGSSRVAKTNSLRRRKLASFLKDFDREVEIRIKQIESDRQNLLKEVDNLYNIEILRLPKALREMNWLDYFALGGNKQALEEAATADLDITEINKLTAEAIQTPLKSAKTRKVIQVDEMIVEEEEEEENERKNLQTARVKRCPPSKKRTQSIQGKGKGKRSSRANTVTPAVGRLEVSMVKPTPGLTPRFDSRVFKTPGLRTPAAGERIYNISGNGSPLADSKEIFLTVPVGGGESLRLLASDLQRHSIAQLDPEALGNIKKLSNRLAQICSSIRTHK
Chain of UniProt P46527 (P46527 whole entry, looked up): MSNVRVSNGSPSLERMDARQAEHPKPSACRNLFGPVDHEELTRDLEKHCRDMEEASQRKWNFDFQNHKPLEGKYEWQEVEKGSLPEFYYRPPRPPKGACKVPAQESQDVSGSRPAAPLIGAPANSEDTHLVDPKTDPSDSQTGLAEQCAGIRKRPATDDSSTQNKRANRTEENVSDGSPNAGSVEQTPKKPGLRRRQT
Chain of UniProt P13994 (P13994 whole entry, looked up): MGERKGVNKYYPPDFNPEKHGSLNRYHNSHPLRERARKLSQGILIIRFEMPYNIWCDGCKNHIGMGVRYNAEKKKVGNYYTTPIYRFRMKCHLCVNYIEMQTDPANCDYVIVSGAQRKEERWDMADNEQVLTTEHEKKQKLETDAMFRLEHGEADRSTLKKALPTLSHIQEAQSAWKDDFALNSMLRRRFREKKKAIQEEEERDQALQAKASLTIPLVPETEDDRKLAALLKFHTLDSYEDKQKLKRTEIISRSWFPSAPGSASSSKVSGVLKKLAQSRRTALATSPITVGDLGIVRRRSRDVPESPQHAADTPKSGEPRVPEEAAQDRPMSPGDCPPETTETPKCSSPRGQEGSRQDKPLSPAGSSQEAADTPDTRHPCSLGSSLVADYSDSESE

Row | Target | log2 fold change [1] | log2 fold change (entospletinib) | log2 fold change (quisinostat) | log2 fold change [2] | log2 fold change [3] | log2 fold change (nilotinib) | log2 fold change (dasatinib) | log2 fold change [4] | log2 fold change (tipifarnib) | log2 fold change [5] | log2 fold change [6] | log2 fold change (vorinostat) | log2 fold change (silmitasertib) | log2 fold change [7] | log2 fold change [8]
1 | BRAF, A0A2R8Y8E0 | 0.017 | -0.082 |  |  |  |  |  |  |  |  |  |  |  |  | 
2 | CDAN1 (UniProt H3BPZ6) |  |  | 0.093 | 0.056 | 0.006 |  |  |  |  |  |  |  |  |  | 
3 | CDK2 (UniProt P24941) | -0.02 | 0.039 | -0.077 | 0.005 | 0.202 | -0.01 | 0.018 | 0.01 | 0.011 | 0.067 | -0.012 | 0.006 | 0.248 |  | 
4 | ATXN2 (UniProt F8WB06) |  |  |  |  |  |  | -0.074 | -0.053 |  |  |  |  |  |  | 
5 | ATG4D (UniProt Q86TL0) |  | 0.004 | -0.085 | 0.084 | 0.117 |  | -0.037 | -0.57 (active) |  |  |  |  |  |  | 
6 | CDCA8 (UniProt Q53HL2) | 0.066 | 0.112 |  |  |  | 0.03 | 0.012 | -0.011 | 0.046 |  | -0.051 | 0.13 | -0.093 | -0.002 | -0.277
7 | CACUL1 (UniProt Q86Y37) | 0.176 | -0.056 | 0.025 | 0.102 | -0.081 |  | -0.094 | 0.157 |  | -0.1 | -0.028 | -0.543 (active) | 0.024 |  | 
8 | CAD (UniProt H7BZB3) | 0.113 | -0.008 |  |  |  |  |  |  |  |  | 0.551 (active) | -0.54 | -0.006 |  | 
9 | BCORL1 isoform 3 (UniProt Q5H9F3) | 0.177 | -0.018 | 0.035 | 0.235 | 0.213 |  | 0.039 | -0.09 |  |  | -0.091 | -0.004 | -0.093 |  | 
10 | CDKN1B (UniProt P46527) | 0.062 | -0.028 | 0.393 (active) | -0.122 | -0.067 |  | 0.021 | 0.034 |  | -0.035 | 0.045 | -0.011 | 0.048 |  | 
11 | CENPV (UniProt Q7Z7K6) | 0.396 | 0.084 | 0.038 | -0.077 | 0.039 | 1.5 (active) |  |  | 0.08 |  |  |  |  | -0.184 | 0.816
12 | ATE1 (UniProt O95260) |  |  | 0.019 | -0.093 | 0.028 |  |  |  |  | 0.026 |  |  |  |  | 
13 | C16orf70 (UniProt Q9BSU1) | -0.013 | -0.104 | 0.036 | -0.005 | -0.015 |  | 0.042 | -0.091 |  | -0.001 | 0.009 | -0.382 (active) | 0.019 |  | 
14 | CCDC130 (UniProt P13994) |  | -0.076 | -0.583 | -0.183 | -0.306 |  |  |  |  |  | 0.259 | -0.003 | 0.173 |  | 
15 | CAPNS1 (UniProt K7ES78) | -0.234 |  | 0.247 | -0.002 | 0.141 |  | -0.027 | -0.006 |  | 0.053 | -0.099 | -0.011 | -0.037 |  | 
16 | AUH (UniProt Q13825) | 0.1 | -0.11 | -0.002 | -0.018 | -0.063 |  | -0.274 | 0.14 |  | 0.193 | -0.066 | -0.068 | 0.017 |  | 
17 | CCAR2 (UniProt G3V119) |  |  |  |  |  |  |  |  |  | -0.015 |  |  |  |  | 
18 | CAPNS1 (UniProt U3KPR7) |  |  |  |  |  | -0.166 |  |  | 0.161 | -0.214 |  |  |  | -0.416 | 0.226
19 | BICRA (UniProt Q9NZM4) |  |  | 0.037 | -0.004 | -0.076 |  | 0.088 | -0.1 |  | 0.054 | -0.382 | 0.11 | -0.203 |  | 
20 | ATPSCKMT (UniProt Q6P4H8) |  | 0.105 | 0.018 | 0.001 | 0 |  | 0.052 | -0.021 |  |  |  |  |  |  | 
21 | CEP128 (UniProt Q6ZU80) | 0.017 | -0.081 |  |  |  |  | -0.168 | 0.041 |  |  |  |  |  |  | 
22 | C3AR1 (UniProt Q16581) |  |  | 0.065 | -0.033 | -0.013 | -0.026 |  |  | -0.036 |  |  |  |  | 0.286 | -0.111
23 | C6orf120 (UniProt Q7Z4R8) |  |  |  |  |  |  | -0.007 | 0.147 |  | 0.017 | 0.041 | 0.273 | -0.075 |  | 
24 | CHD4, A0A2R8Y521 |  | -0.313 |  |  |  | -0.125 | -0.09 | -0.247 | 0.391 | -0.174 |  |  |  | -0.088 | -0.156
25 | BTRC (UniProt Q9Y297) | 0.03 | -0.004 |  |  |  | 0.006 |  |  | 0.02 | 0.059 | 0.031 | -0.342 (active) | 0.035 | 0.02 | -0.003
26 | B3GALT6 (UniProt Q96L58) |  |  | -0.086 | 0.137 | 0.071 |  | -0.148 | 0.233 |  |  | -0.174 | 0.218 | -0.029 |  | 
27 | C8orf88 (UniProt P0DMB2) |  |  | -0.042 | -0.011 | 0.024 |  | 0.07 | -0.134 |  |  | 0.084 | -0.455 (active) | 0.056 |  | 
28 | CANX (UniProt D6RHJ3) | 0.012 |  |  |  |  | -0.055 |  |  | 0.126 | -0.103 |  |  |  | 0.129 | 0.191
29 | CCP110 (UniProt O43303) | -0.033 | 0.045 | -0.062 | 0.107 | -0.124 |  | 0.063 | -0.01 |  |  | 0.055 | -0.102 | -0.131 |  | 
30 | CCDC85B (UniProt Q15834) | -0.039 | -0.397 | 0.086 | 0.044 | -0.077 |  | 0.066 | -0.034 |  | -0.225 | 0.188 | 0.088 | 0.042 |  | 
